According to the supplement of paper PMC11732987, “Enantioselective OTUD7B fragment discovery through chemoproteomics screening and high-throughput optimisation” (Communications Chemistry, 2025):

Key:
Experiment in all cases: log2 ratio of Biotin-Ahx-Ub-VS probe labelling (fragment/DMSO); higher = less target engagement (more negative = stronger competition), active = hit call of the paper (q ≤ 0.05, log2 ratio ≤ -1)
Settings in all cases: compound concentration: 200 uM; treatment time: 3 h
[1] = biological target: USP34 (UniProt Q70CQ2)
USP34, sequence (Q70CQ2 whole entry, the tested form may be a part): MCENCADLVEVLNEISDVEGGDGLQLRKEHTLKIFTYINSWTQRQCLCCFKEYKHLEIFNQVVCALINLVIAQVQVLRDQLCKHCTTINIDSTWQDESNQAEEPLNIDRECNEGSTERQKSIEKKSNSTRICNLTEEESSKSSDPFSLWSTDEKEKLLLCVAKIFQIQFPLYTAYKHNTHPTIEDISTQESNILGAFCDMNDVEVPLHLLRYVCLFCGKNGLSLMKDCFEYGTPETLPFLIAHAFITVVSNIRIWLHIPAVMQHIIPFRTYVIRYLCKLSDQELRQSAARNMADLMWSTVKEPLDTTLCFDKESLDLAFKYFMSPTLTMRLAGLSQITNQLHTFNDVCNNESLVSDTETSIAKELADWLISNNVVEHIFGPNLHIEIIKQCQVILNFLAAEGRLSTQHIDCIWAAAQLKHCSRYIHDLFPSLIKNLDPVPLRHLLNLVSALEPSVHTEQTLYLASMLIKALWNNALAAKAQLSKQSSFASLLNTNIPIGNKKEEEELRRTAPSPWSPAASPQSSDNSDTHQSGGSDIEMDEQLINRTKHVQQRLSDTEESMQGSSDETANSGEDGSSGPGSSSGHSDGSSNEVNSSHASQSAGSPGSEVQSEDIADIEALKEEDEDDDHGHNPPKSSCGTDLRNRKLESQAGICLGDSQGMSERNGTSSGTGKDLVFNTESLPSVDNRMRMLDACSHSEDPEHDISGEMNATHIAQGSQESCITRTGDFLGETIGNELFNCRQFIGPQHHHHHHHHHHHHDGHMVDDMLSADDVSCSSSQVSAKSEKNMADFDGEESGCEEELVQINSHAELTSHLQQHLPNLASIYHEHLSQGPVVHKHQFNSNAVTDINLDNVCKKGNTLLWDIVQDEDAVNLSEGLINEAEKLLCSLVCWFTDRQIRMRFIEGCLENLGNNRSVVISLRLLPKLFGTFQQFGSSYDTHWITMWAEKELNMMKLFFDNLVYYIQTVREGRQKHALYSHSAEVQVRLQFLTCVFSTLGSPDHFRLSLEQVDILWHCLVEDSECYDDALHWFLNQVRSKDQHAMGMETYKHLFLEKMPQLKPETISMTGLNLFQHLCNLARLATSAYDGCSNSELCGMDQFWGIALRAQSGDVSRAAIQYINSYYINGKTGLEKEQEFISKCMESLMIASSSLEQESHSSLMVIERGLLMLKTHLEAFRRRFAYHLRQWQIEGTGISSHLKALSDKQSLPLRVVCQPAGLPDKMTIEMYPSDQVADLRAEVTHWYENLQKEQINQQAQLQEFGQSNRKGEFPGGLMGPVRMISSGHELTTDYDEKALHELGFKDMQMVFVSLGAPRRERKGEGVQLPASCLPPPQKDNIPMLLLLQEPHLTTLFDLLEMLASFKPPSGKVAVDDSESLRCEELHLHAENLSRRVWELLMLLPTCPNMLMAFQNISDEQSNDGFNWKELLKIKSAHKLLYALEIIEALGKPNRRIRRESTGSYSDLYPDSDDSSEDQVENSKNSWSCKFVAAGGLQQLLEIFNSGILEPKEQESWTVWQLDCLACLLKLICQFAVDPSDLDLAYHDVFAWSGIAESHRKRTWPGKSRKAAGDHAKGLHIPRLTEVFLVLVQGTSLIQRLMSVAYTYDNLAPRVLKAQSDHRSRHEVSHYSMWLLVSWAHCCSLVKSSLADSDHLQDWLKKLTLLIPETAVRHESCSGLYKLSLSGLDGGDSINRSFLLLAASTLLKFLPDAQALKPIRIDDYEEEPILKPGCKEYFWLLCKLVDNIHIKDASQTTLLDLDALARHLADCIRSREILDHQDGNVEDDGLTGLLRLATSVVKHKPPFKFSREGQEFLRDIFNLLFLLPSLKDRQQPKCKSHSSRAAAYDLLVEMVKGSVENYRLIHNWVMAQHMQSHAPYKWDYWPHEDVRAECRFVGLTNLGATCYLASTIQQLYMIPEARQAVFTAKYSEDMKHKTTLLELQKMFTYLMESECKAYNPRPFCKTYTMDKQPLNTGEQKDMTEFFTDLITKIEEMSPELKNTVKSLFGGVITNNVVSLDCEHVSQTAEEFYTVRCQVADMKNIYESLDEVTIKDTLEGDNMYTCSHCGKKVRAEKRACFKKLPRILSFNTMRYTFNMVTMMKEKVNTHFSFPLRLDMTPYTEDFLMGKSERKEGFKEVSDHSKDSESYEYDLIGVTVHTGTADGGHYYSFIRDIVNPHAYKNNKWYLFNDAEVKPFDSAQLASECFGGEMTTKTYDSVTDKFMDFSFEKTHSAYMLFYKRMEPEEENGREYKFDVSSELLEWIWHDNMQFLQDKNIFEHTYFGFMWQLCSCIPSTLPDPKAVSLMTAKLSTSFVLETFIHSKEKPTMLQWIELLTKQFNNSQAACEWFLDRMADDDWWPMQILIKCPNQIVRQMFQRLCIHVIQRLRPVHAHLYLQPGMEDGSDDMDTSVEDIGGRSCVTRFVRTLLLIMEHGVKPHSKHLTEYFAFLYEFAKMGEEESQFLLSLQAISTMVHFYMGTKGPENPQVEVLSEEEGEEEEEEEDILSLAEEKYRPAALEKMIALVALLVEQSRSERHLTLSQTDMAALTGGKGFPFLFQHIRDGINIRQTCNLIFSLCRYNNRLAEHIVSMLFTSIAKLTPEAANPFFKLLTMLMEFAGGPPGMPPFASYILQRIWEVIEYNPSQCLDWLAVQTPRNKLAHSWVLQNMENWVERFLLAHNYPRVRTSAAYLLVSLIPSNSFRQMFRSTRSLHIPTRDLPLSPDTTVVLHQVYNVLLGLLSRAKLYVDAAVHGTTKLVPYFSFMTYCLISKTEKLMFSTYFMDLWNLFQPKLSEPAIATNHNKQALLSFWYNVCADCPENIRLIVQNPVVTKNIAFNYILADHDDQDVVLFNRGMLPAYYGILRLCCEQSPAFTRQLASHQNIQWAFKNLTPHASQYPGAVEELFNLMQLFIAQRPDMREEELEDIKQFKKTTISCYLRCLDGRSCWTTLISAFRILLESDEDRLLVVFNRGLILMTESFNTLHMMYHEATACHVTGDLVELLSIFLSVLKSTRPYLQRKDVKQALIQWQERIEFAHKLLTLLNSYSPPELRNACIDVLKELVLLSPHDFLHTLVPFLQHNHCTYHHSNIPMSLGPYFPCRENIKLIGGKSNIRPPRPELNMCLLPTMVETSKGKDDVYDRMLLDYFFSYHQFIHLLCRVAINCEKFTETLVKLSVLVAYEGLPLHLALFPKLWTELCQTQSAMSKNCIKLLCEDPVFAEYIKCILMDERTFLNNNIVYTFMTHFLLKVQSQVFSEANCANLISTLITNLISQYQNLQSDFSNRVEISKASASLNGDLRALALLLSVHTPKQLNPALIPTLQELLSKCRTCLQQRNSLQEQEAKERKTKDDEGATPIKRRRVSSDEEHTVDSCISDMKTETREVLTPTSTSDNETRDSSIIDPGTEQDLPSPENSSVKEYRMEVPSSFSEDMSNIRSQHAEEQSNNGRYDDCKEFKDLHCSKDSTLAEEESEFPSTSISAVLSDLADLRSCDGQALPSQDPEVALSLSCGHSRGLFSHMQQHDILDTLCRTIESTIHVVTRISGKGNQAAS
Summary of the method: (§1)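 The table lists average log2 ratios of fragment over vehicle, from an unpaired t-test on global-median-normalised Spectronaut label-free quantities. Proteins with ≥2 unique peptides were used. Samples were HEK293T lysate (495 µg) treated in triplicate with fragment at 200 µM or vehicle for 3 h, then with Biotin-Ahx-Ub-VS (0.5 µM final) for 1 h, with labelled DUBs NeutrAvidin-enriched and run by diaPASEF LC-MS/MS.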

[2] = biological target: T1, USP36 (UniProt Q9P275)
T1 sequence (whole entry): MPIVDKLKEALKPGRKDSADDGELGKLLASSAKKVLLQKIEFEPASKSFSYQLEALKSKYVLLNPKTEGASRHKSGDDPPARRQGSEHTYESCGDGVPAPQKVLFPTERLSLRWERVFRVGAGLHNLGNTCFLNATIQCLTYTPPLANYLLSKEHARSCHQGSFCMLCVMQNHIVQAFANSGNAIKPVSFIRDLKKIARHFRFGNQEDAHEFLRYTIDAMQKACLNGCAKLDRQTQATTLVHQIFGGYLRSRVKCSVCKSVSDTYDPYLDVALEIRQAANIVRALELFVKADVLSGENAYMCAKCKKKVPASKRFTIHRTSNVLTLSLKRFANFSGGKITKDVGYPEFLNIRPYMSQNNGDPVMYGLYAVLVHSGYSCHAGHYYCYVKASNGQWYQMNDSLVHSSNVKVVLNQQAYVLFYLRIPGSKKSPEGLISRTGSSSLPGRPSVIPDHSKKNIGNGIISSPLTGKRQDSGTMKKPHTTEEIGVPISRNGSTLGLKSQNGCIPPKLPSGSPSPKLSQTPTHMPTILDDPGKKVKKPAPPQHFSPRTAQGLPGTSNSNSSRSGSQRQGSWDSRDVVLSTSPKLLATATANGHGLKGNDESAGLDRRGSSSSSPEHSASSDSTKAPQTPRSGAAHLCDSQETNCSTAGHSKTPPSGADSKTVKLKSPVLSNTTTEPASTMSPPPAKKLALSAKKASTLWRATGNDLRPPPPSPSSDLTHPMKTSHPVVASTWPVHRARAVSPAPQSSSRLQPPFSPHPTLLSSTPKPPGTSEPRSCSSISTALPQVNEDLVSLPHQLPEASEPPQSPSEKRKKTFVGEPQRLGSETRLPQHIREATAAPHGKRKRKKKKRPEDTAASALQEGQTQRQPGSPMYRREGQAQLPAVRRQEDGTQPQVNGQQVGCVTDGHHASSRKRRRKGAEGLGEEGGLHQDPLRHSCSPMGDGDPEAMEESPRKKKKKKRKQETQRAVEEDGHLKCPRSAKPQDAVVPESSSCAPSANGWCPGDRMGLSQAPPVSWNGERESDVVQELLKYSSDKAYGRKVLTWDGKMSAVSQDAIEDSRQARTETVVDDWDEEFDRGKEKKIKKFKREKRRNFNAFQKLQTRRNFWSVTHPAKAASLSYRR
Summary of the method: as §1

[3] = biological target: T2, USP38 (UniProt Q8NB14)
T2 sequence (whole entry): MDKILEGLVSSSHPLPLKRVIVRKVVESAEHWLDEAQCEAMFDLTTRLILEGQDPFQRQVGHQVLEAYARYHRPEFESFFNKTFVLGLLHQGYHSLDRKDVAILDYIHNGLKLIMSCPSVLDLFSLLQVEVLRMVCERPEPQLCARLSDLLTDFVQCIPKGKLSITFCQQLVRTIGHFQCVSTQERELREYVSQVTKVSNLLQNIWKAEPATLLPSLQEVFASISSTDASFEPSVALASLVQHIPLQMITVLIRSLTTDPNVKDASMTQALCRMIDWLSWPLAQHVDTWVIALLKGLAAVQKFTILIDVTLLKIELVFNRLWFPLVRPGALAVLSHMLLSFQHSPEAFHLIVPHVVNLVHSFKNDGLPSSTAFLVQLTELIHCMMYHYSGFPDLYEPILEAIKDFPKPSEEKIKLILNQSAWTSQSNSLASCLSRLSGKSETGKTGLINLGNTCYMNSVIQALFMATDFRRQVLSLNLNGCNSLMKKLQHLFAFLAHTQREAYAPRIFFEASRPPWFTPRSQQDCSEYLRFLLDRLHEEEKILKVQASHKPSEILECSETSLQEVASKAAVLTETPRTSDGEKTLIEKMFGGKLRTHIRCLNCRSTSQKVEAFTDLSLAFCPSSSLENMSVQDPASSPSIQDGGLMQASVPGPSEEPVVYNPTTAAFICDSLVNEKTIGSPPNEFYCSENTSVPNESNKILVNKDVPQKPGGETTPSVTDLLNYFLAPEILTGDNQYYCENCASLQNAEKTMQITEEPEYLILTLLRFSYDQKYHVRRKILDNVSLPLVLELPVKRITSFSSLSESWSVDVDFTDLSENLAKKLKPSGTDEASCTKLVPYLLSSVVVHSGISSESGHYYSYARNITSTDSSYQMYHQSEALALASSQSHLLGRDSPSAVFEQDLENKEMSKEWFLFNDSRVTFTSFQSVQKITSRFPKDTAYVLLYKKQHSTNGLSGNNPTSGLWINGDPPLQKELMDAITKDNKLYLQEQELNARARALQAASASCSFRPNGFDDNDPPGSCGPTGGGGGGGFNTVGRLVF
Summary of the method: as §1

[4] = biological target: T3, USP39 (UniProt Q53GS9)
T3 sequence (whole entry): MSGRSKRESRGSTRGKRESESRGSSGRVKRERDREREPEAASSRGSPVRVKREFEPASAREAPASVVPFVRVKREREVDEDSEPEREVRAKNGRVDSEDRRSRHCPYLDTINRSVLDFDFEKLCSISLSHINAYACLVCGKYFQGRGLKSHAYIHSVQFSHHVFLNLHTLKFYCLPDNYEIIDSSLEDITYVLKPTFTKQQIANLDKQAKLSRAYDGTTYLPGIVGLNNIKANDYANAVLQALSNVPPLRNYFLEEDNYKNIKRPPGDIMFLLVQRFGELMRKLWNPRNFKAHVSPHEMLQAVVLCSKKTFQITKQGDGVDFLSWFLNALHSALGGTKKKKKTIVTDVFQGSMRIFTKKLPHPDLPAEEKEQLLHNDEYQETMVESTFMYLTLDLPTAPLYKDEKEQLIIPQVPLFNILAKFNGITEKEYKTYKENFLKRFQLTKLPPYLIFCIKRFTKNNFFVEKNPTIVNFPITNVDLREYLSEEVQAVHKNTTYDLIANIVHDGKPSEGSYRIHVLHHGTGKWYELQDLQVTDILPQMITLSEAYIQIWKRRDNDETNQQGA
Summary of the method: as §1

[5] = biological target: T4, USP4 (UniProt Q13107)
T4 sequence (whole entry): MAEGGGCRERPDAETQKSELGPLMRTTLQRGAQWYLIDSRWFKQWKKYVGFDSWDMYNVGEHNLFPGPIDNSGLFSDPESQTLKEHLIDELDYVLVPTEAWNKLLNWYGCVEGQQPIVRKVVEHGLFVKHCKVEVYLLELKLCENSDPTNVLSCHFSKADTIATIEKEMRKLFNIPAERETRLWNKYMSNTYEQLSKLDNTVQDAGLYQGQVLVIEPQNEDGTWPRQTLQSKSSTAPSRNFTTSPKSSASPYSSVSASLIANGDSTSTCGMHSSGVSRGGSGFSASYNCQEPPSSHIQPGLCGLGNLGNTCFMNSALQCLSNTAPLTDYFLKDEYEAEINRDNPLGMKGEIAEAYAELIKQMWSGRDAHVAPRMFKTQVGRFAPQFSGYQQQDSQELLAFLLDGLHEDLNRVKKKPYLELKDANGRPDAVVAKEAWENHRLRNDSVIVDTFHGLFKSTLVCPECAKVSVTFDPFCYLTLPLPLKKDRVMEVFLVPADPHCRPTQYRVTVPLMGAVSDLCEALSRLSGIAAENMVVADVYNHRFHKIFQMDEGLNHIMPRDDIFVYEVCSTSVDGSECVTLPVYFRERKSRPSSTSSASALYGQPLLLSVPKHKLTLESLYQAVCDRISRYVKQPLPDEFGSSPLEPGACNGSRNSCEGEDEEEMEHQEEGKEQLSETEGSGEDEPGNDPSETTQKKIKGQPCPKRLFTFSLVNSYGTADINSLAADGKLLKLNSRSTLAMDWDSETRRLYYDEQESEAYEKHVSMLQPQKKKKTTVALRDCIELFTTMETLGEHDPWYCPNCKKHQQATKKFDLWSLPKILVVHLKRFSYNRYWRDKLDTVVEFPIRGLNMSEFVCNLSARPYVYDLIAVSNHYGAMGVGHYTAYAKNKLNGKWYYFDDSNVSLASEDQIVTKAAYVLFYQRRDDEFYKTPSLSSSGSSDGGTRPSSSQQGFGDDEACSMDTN
Summary of the method: as §1

Measured: log2 ratio of Biotin-Ahx-Ub-VS probe labelling

Cl.O=C(CCl)N1CCN(Cc2ccccc2)CC1
inactive: [1] -0.191 | [2] 0.0546 | [3] -0.0649 | [4] 0.144 | [5] -0.121
